From PubChem BioAssay
Granule exo inh – lytic granule exocytosis inhibition. TALL-104 LAMP-1 surface exposure, flow cytometry; cells stimulated with thapsigargin and PMA. AID 651702. inhibition, % at 10 µM. 360,000 compounds, 0.66% hits;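 active = inhibition above about 55%, limit read from the data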
NadD block – inhibitors of Staphylococcus aureus NadD. purified NadD enzyme, colorimetric absorbance read-out. inhibition, % at 20 µM. 360,000 compounds, 0.78% hits; in the data active = inhibition above about 26%
PP1 counter – PP1-alpha (human) inhibition in PP5 counter-screen; P62136; purified PP1alpha, OMFP fluorescence; inhibition, % at 6.7 µM; 320,000 compounds, 0.9% hits; AID 2235;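 active = inhibition above the mean inhibition of all tested compounds plus 3 SD, computed separately for each screening campaign, cut at about 15% in these data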
GRK2 aptamer HTS – blocks RNA aptamer binding to human GRK2 | 330,000 compounds, 0.59% hits | AID 488847 | bead flow cytometry, FAM-aptamer displacement from GRK2 | inhibition of aptamer binding, % at 10 µM;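 active = inhibition of aptamer binding above 40%, roughly 3 SD of noise, on plates passing a quality check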;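 note: median bead fluorescence of bound FAM aptamer so fluorescent compounds give negative values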
Target sequence (P25098 whole entry, looked up): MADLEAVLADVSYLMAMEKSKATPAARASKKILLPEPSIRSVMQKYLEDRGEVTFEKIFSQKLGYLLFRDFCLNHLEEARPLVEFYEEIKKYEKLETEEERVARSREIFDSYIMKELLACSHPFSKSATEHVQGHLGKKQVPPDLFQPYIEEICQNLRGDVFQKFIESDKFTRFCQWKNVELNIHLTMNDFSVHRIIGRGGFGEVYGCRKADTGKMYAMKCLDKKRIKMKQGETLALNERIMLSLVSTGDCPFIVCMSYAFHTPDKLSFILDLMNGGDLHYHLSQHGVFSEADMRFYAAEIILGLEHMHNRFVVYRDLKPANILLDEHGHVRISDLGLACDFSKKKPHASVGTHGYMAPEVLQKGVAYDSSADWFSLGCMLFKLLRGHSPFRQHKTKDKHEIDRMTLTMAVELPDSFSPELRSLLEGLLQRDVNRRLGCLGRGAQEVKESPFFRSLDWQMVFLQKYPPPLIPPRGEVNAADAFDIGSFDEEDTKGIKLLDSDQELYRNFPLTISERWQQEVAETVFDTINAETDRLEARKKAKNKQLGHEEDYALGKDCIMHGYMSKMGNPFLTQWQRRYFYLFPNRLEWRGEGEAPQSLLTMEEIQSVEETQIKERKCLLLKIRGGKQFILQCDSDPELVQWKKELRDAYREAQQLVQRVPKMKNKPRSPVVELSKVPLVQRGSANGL
B2AR ag – agonists of human beta-2 adrenergic receptor inducing internalization; Am2.2-beta2AR cells, FAP receptor internalization, flow cytometry; response, % (concentration not given with the values); 340,000 compounds, 0.43% hits; P07550;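 active = response above a set limit, near 3 SD of response in nonfluorescent compounds, cut at about 42% in these data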
* marks the source's active call; other numbers are inactive results; i = inactive; . = not tested or not shown. Sampled rows, rich in hits. Any-hit rate of the full collection: about 2.9%.

SMILES | Granule exo inh | NadD block | PP1 counter | GRK2 aptamer HTS | B2AR ag
COCc1nnc(NC(=O)c2ccc(S(=O)(=O)N3CCOCC3)cc2)o1 | -1 | -1 | -3 | 0 | -3
Fc1ccc2cnc(CCO[C@H]3CCCCO3)cc2c1 | -2 | -2 | . | 0 | -6
CC(/C=C1\SC(=S)N(NC(=O)c2ccc(C)cc2)C1=O)=C\c1ccccc1 | -3 | 30* | 13 | 4 | 7
O=C(N/N=C/c1ccc(O)cc1)c1ccc(COc2cc(Cl)ccc2Cl)o1 | 3 | 9 | 7 | 1 | 49*
O=C(Nc1ccc(Cl)c(Cl)c1)Nc1nccs1 | 12 | -5 | 18* | 9 | 17
CC1CN(S(=O)(=O)c2cccc(C(=O)N3CCC(C(N)=O)CC3)c2)CC(C)O1 (configuration not stated) | -5 | 2 | . | 5 | -3
COc1ccccc1NC(=O)N(C)C[C@@H]1OCc2cnnn2CCCC(=O)N([C@H](C)CO)C[C@H]1C | -2 | 7 | . | . | .
O=Cc1cc2ccccc2nc1SCCCF | 59* | -4 | 0 | 0 | -118
COc1cc(C(=O)NC(=S)N2CCCCCC2)cc(OC)c1OC | -3 | -2 | -3 | 0 | -2
CCc1ccc(NC(=O)CSc2nc(NS(=O)(=O)c3ccccc3)cc(=O)[nH]2)cc1 | 1 | 0 | . | . | -7
C/C(=C\C(=O)OCC(=O)NCc1ccccc1)C(=O)OCC(=O)NCc1ccccc1 | 2 | 2 | 13 | 80* | -3
O=S(=O)(N/N=C/c1cccnc1)c1ccc(Cl)c(Cl)c1 | 13 | 4 | -2 | 3 | 1
O=C(NCc1ccccc1)C(c1ccncc1)N(C(=O)c1csnn1)c1cccc(F)c1 (configuration not stated) | -2 | -1 | 2 | 5 | -1
CN(C)c1ccc2c(c1)Sc1cc(N(C)C)ccc1N2C(=O)c1ccccc1 | -26 | 17 | 2 | 3 | 9
O=C(/C=C/c1cccs1)Nc1nccs1 | 1 | 8 | 1 | 0 | -6
N#Cc1ccc(C23CC4(C2)[C@H](CN(CC2CCCCC2)[C@@H]4c2ccccc2)C3c2ccc(Cl)nc2)cc1 (some centres not stated) | 5 | 20 | 1 | 0 | 6
O=C(C=Cc1ccccn1)c1ccccc1O | -9 | 3 | . | . | 49*
Cc1ccc(/C=C/C(=O)O)cc1S(=O)(=O)NCCO | 0 | 4 | -2 | 3 | -1
Cc1ccc(CN2CC(C(=O)Nc3nnc(SCc4c(Cl)cccc4Cl)s3)CC2=O)cc1 (configuration not stated) | 13 | -2 | 16* | 3 | -11
COc1ccc(Cc2nnc(Nc3ccc(Cl)cc3)[nH]c2=O)cc1 | 1 | 0 | 18* | 0 | -1
Cc1ccc(C)c(N2CCN(S(=O)(=O)c3ccc4[nH]c(=O)ccc4c3)CC2)c1 | -4 | 8 | 12 | 1 | 5
COc1ccc(NC(=O)/C(N=Nc2ccc(Cl)c(S(=O)(=O)Nc3ccc(Cl)cc3)c2)=C(\C)O)cc1 | -2 | 31* | . | 0 | 1
COc1ccccc1N(Cc1cc(=O)[nH]c2ccccc12)C(=O)c1ccc([N+](=O)[O-])cc1 | 3 | 0 | -3 | 0 | -4
O=C1CC(=C(c2ccccc2)c2ccccc2)C(=O)N1CCCCN1CCN(c2ccccc2)CC1 | 58* | 7 | 15 | 0 | 13
Cc1ccc(/C=C2\SC(=S)N(CCC(=O)NNC(=O)c3ccccc3O)C2=O)cc1 | -1 | 38* | -2 | 0 | 3
SMILES | Granule exo inh | NadD block | PP1 counter | GRK2 aptamer HTS | B2AR ag
C1=C(c2ccccc2)Nc2ncnn2C1c1ccccc1 (configuration not stated) | -5 | -3 | 0 | 0 | 0
O=C(COc1ccc(Cl)cc1)NCc1nnc(SCC(=O)Nc2ccccc2F)o1 | 2 | 1 | 3 | 1 | -8
CC(C)(C)C1N=C(c2ccc3ccccc3c2)OC1=O (configuration not stated) | 64* | -3 | -2 | 0 | -2
CCN(C(=O)COC(=O)c1cc(-c2ccc3cc(OC)ccc3c2)nc2ccccc12)C1CCS(=O)(=O)C1 (configuration not stated) | . | . | -5 | 2 | .
CCOC(=O)c1c(C)[nH]c(C(=O)N/N=C/c2cc([N+](=O)[O-])ccc2O)c1C | -3 | 33* | 6 | 0 | 25
CC(C)C[C@H]1CN([C@@H](Cc2ccccc2)CN2CCC[C@@H]2CN2C(=O)C(=O)NC[C@@H]2Cc2ccc(O)cc2)C(=O)C(=O)N1CC1CCCCC1 | -1 | 12 | . | . | .
CC(C)CN=Cc1c(O)c([N+](=O)[O-])cc2oc3c(c12)CCCC3 | 95* | 13 | 5 | 27 | -58
COc1ccccc1C(=O)C1CCCN(C(=O)c2snnc2C)C1 (configuration not stated) | -4 | -2 | 4 | 0 | -1
CCOc1ccc(NC(=O)c2ccc(N3CC4CC(C3)c3cccc(=O)n3C4)c(NC(=O)c3cccnc3)c2)cc1 (configuration not stated) | -1 | 2 | 1 | 0 | 1
NC(=O)[C@@H]1CCCN1Cc1nc(Cc2ccccc2Cl)no1 | 5 | 0 | -1 | 2 | 0
CCCCOC(=O)c1ccc(N=Nc2c(C)c(C#N)c(O)[nH]c2=O)cc1 | 5 | 52* | 14 | 2 | 15
Cc1cccc(-n2nc3c(c2NC(=O)c2ccc(S(=O)(=O)N4CCOCC4)cc2)CSC3)c1C | 2 | 7 | . | . | 5
CN(C(=O)c1cccc(S(=O)(=O)N2CCCC2)c1)C1CCCCC1 | 2 | -9 | 3 | 0 | -10
COC(=O)c1ccc(=O)c2nc3/c(=C/O)c(O)cc(=O)c3[nH]c12 | -4 | -7 | 49* | 67* | -1
C[n+]1c2cc(N)ccc2cc2ccc(N)cc21 | -1 | 33* | . | . | i
COc1cc(/C=C2\SC(=O)N(c3ccc(Cl)cc3)C2=O)cc([N+](=O)[O-])c1O | 2 | 60* | . | . | 5
CSc1nncc(/C(C)=N\Nc2ccccc2C)n1 | -3 | 9 | -3 | 0 | 48*
CCn1c(N2CCN(C(=O)c3ccco3)CC2)nc2ccccc21 | -4 | -3 | -4 | 1 | -3
Cc1nc2ccccc2c2oc(C(=O)N3CCN(c4ccc([N+](=O)[O-])cc4)CC3)cc12 | 2 | 10 | -1 | 0 | 51*
COC(=O)c1c(NC(=O)CSc2nnc(C)c(=O)[nH]2)sc(C)c1C | 0 | 4 | -3 | 2 | 7
COC(=O)C12CC3CC(C1)CC(n1cnc(Cl)n1)(C3)C2 | -7 | -1 | 1 | 0 | 5
O=S1(=O)C=C(SCc2ccc(Cl)c(Cl)c2)Nc2ccccc21 | 4 | -3 | 5 | 1 | -1
C=CCn1c(NS(=O)(=O)c2ccccc2)c(S(=O)(=O)c2ccc(C)cc2)c2nc3ccccc3nc21 | -1 | -2 | 30* | 6 | -9
CSc1nnc(-c2ccc(NC(N)=S)cc2)o1 | -2 | -2 | -3 | 0 | 2
